This assay is described as follows: modulators of CD8 T cell-vesicle binding, confirmation, cherry-picked primary hits, two concentrations (AID 2810).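 For all read-outs here: lower values mean blocking of vesicle binding.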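 For percent response (vesicle binding): ratio of mean FL2 vesicle stain of CD8+ cells to that row's control.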 To be noted: 2C CD8+ T cell-vesicle binding, flow cytometry; for double positive events: CD8+/vesicle+ events.
Where [1] appears, read: at 15.4 µM, stronger effect = lower value.

Out of some 1,200 compounds screened, about 65 (5%) were called active.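 Rule for the calls: active = at either tested dose, response and 90th-percentile vesicle-stain brightness of CD8 cells under set limits and under 9% cells vesicle-bound; inactive = the rest.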 The entries come from a sample that favours actives as a whole.

With `CCOC(=O)C1CCN(C(=O)c2ccc(NC(=O)C3CCCO3)cc2)CC1` (stereo not given), the double positive events (at 7.7 µM) turned out to be 27.3%. Also, under setting [1], the double positive events stood at 1.9% and the percent response (vesicle binding) was 21.8% (active).
Consider `C=CCn1c(C)cc(-c2csc(NCC)n2)c1C`, for which the double positive events was 11.2% (at 7.7 µM) and 24.9% under setting [1]. In addition, the percent response (vesicle binding) by setting is: under setting [1], 196% (inactive); (response, at 7.7 µM) 160%.
In the same order, the values of `Cc1ccc(NC(=O)C2CCCO2)cc1[N+](=O)[O-]` (stereo not given) are 25.5%, 9.4%, 161% (inactive) and 161%.
For the molecule `CCc1ccc(NC(=S)N(CCCN2CCOCC2)Cc2ccccn2)cc1`, the double positive events is 22.2% (at 7.7 µM) and 40% under setting [1]. Also, the percent response (vesicle binding) was 339% (inactive) under setting [1] and 168% (response, at 7.7 µM).
For the molecule `Cc1cccc(OCC(=O)NC(Cc2ccccc2)C(=O)O)c1` (stereo not given), the double positive events by setting is: (at 7.7 µM) 7.7%; under setting [1], 11.5%. Also, the percent response (vesicle binding) is 295% (inactive) under setting [1] and 136% (response, at 7.7 µM).
As to `CN1CCN(c2oc(-c3ccc([N+](=O)[O-])cc3)nc2C#N)CC1`, the double positive events amounted to 8.5% (at 7.7 µM) and 9.4% under setting [1]. In addition, the percent response (vesicle binding) was 143% (inactive) under setting [1] and 149% (response, at 7.7 µM).
Consider `COc1ccc(CNc2nnnn2C)cc1`, for which the double positive events came to 28.6% (at 7.7 µM) and 12.4% under setting [1]. Besides, the percent response (vesicle binding) was 192% (inactive) under setting [1] and 376% (response, at 7.7 µM).
In the same order, the values of `CC(C)(CNC(=O)c1cc2c(s1)CCCC2)N1CCOCC1` are 8%, 20.9%, 213% (inactive) and 164%.
Regarding `CCOC(=O)C1CCCN(S(=O)(=O)c2ccc(F)c(C(=O)Nc3ccc(F)c(F)c3)c2)C1` (stereo not given), the double positive events (at 7.7 µM) stood at 13.5% and the double positive events under setting [1] was 23.8%. For the same molecule, the percent response (vesicle binding) runs as follows: under setting [1], 153% (inactive); (response, at 7.7 µM) 105%.
On to `COc1ccc(NC(=O)C2CCC(C(C)(C)C)CC2)cc1S(=O)(=O)N1CCCCC1` (stereo not given), for which the double positive events is 17.3% (at 7.7 µM) and 13.7% under setting [1]. Besides, the percent response (vesicle binding) was 203% (inactive) under setting [1] and 135% (response, at 7.7 µM).
As for `COc1ccc(Cl)cc1NS(=O)(=O)c1cccc(C(=O)NCC(C)(C)N2CCOCC2)c1`, the double positive events reads like this: (at 7.7 µM) 20.7%; under setting [1], 18.3%. In addition, the percent response (vesicle binding) is 317% (inactive) under setting [1] and 710% (response, at 7.7 µM).
In the same order, the values of `CCCC(=O)N1CCc2cc(OC)c(OC)cc2C1COc1ccccc1OC` (stereo not given) are 21.6%, 13.8%, 128% (inactive) and 276%.
With `CC(=O)c1ccc(Nc2cc(C)nc3nc(C)nn23)cc1`, the double positive events runs as follows: (at 7.7 µM) 10.4%; under setting [1], 19.9%. The percent response (vesicle binding) under setting [1] was 90.9% (inactive) and the percent response (vesicle binding) (response, at 7.7 µM) stood at 189%.
`O=C(N/N=C/c1cccc(OCc2ccccc2)c1)c1ccc(Br)cc1`: the double positive events runs as follows: (at 7.7 µM) 9.6%; under setting [1], 0.9%. Also, the percent response (vesicle binding) under setting [1] is 36% (active) and the percent response (vesicle binding) (response, at 7.7 µM) was determined as 128%.
For `CCOC(=O)c1ccc(S(=O)(=O)N2CCN(C3CCCC3)CC2)cc1`, the double positive events (at 7.7 µM) was found to be 11.3% and the double positive events under setting [1] was 23.3%. The percent response (vesicle binding) runs as follows: under setting [1], 294% (inactive); (response, at 7.7 µM) 107%.
In the case of `CCOC(=O)CSc1nc(C)nc2c1sc1nc(C)c(C(C)=O)c(-c3ccc(OC)cc3)c12`, the double positive events by setting is: (at 7.7 µM) 22.7%; under setting [1], 7.5%. The percent response (vesicle binding) reads like this: under setting [1], 128% (inactive); (response, at 7.7 µM) 327%.
With `CC(=O)c1ccc(-c2csc(N3CCC(C(N)=O)CC3)n2)cc1`, the double positive events turned out to be 15.1% (at 7.7 µM) and 4.6% under setting [1]. The percent response (vesicle binding) reads like this: under setting [1], 28.3% (active); (response, at 7.7 µM) 132%.
For `CS(=O)(=O)c1cccc(-c2csc(N3CCC(C(N)=O)CC3)n2)c1`, the double positive events is 18.3% (at 7.7 µM) and 37.8% under setting [1]. The percent response (vesicle binding) runs as follows: under setting [1], 182% (inactive); (response, at 7.7 µM) 192%.
For `CCC(C(=O)Nc1ccccc1)c1ccccc1` (stereo not given), the double positive events reads like this: (at 7.7 µM) 6.9%; under setting [1], 21.7%. For the same molecule, the percent response (vesicle binding) runs as follows: under setting [1], 199% (active); (response, at 7.7 µM) 59.2%.
For `COc1ccc(S(=O)(=O)N(C)c2ccc(C(=O)NCC3CCCO3)cc2)cc1OC` (stereo not given), the double positive events is, setting by setting: (at 7.7 µM) 21.6%; under setting [1], 13.3%. Besides, the percent response (vesicle binding) under setting [1] is 226% (inactive) and the percent response (vesicle binding) (response, at 7.7 µM) stood at 413%.
The molecule `Cc1ccc(CSc2ccc(S(=O)(=O)N3CCCC3)cn2)cc1` displayed a double positive events (at 7.7 µM) of 8.3% and a double positive events under setting [1] of 18%. For the same molecule, the percent response (vesicle binding) was 92.4% (inactive) under setting [1] and 237% (response, at 7.7 µM).
Regarding `COc1ccc2nc(SCC(=O)Nc3ccc4c(c3)OCCO4)[nH]c2c1`, the double positive events by setting is: (at 7.7 µM) 10.5%; under setting [1], 19.8%. Moreover, the percent response (vesicle binding) by setting is: under setting [1], 168% (inactive); (response, at 7.7 µM) 164%.
For the molecule `O=C(NCCO)/C(=C\c1ccc(Br)cc1)NC(=O)c1cccs1`, the double positive events is 6.9% (at 7.7 µM) and 24.7% under setting [1]. Also, the percent response (vesicle binding) is 683% (inactive) under setting [1] and 70.4% (response, at 7.7 µM).
Turning to `Nc1ccccc1C(=O)N/N=C1\C2CN3CCN(C2)CC1(c1ccccc1)C3`, the double positive events reads like this: (at 7.7 µM) 20%; under setting [1], 18.6%. For the same molecule, the percent response (vesicle binding) runs as follows: under setting [1], 176% (inactive); (response, at 7.7 µM) 839%.
In the same order, the values of `CC(C)c1ccc(NC(=O)NCc2cccnc2)cc1` are 12%, 22.3%, 281% (inactive) and 415%.
As to `CC(=O)COc1ccc2c(-c3ccccc3)cc(=O)oc2c1`, the double positive events is, setting by setting: (at 7.7 µM) 10.8%; under setting [1], 8.7%. The percent response (vesicle binding) by setting is: under setting [1], 123% (inactive); (response, at 7.7 µM) 165%.
Turning to `CCOc1ccc(/C(O)=C2/C(=O)C(=O)N(CCN(CC)CC)C2c2cccs2)cc1` (stereo not given), the double positive events by setting is: (at 7.7 µM) 17.2%; under setting [1], 26.6%. The percent response (vesicle binding) under setting [1] was 300% (inactive) and the percent response (vesicle binding) (response, at 7.7 µM) was determined as 187%.
Regarding `COc1ccc(/C=C2\SC(N3CCc4ccccc4C3)=NC2=O)cc1OC`, the double positive events (at 7.7 µM) was determined as 22.6% and the double positive events under setting [1] was 2.9%. Moreover, the percent response (vesicle binding) was 42% (active) under setting [1] and 201% (response, at 7.7 µM).
As for `Cc1ccc2nc(-c3cccnc3)c(NC3CCCC3)n2c1`, the double positive events was determined as 16.9% (at 7.7 µM) and 33.3% under setting [1]. The percent response (vesicle binding) under setting [1] is 211% (inactive) and the percent response (vesicle binding) (response, at 7.7 µM) came out at 276%.
Consider `COc1ccc(C(=O)NNC(=O)CSc2nnnn2C)cc1`, for which the double positive events runs as follows: (at 7.7 µM) 13.8%; under setting [1], 1.8%. Moreover, the percent response (vesicle binding) by setting is: under setting [1], 19.1% (active); (response, at 7.7 µM) 160%.
For `O=C1N=C(N2CCOCC2)S/C1=C\c1cccs1`, the double positive events is, setting by setting: (at 7.7 µM) 8.6%; under setting [1], 6.3%. Further, the percent response (vesicle binding) by setting is: under setting [1], 248% (inactive); (response, at 7.7 µM) 332%.
Consider `c1ccc2c(c1)COC(CN1CCCCC1)OC2`, for which the double positive events reads like this: (at 7.7 µM) 12.3%; under setting [1], 10.2%. Further, the percent response (vesicle binding) is 418% (inactive) under setting [1] and 439% (response, at 7.7 µM).
For `Cc1cc(C(=O)NCc2cc(C(=O)O)oc2C)c(C)o1` the same measures were 29.4%, 14.9%, 86.2% (inactive) and 224%.
The molecule `O=C(NNC(=S)NC(=O)c1ccco1)c1ccc(F)cc1` showed a double positive events (at 7.7 µM) of 7.1% and a double positive events under setting [1] of 18.1%. Also, the percent response (vesicle binding) by setting is: under setting [1], 196% (inactive); (response, at 7.7 µM) 291%.

The values above are taken from PubChem BioAssay AID2810 (NMMLSC, 2010).
